Screens as filed in PubChem.
Most compounds without a hit are left out; they make up all but 3.7% or so of the library.
CHT PAM – CHT positive allosteric modulators, primary screen, cell-based, membrane potential dye, choline EC20 | 310,000 compounds, 0.49% hits | AID 488977, 2010 | High affinity choline transporter 1 (Homo sapiens), Q9GZV3 | CHT-expressing cells; hits give high values; LV-AA mutant CHT in HEK293 cells | B-score at 10 µM;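 active means initial fluorescence not abnormally high and integrated response B-score, plate-corrected, over 3 SD above library mean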
Kir21 block – inhibitors of mouse Kir2.1 inward-rectifier potassium channel; Inward rectifier potassium channel 2 (Mus musculus), P35561; HEK293-Kir2.1, FluxOR thallium flux fluorescence; hits give low values; B-score at 10 µM; 310,000 compounds, 0.85% hits;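 active means fluorescence ratio B-score at or below minus 3 SD of library scores, with starting-brightness B-score within 2 SD, cut at about -4.2 in these data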;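 further: channel flux triggered by added potassium and thallium sulfate stimulus; B-score of peak minus minimum fluorescence over baseline after thallium stimulus; more negative B-score means stronger Kir2.1 block with less thallium influx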
Target sequence (P35561 whole entry, looked up): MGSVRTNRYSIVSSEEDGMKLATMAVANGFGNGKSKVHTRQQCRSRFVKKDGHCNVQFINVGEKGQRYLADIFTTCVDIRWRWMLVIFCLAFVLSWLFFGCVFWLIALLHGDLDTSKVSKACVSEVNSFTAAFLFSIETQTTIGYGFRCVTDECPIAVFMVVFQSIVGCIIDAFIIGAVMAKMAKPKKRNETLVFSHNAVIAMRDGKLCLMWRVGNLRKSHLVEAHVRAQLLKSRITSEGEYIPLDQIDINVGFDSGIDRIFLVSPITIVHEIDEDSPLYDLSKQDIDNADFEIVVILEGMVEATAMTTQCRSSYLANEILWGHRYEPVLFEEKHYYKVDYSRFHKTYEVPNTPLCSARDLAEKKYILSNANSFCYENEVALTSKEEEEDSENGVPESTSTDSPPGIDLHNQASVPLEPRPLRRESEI
TMEM16A act – TMEM16A chloride channel activators or potentiators, primary screen, cell-based, HTS; HEK293 TMEM16A/YFP-H148Q/I152L, iodide quench fluorescence; hits give low values; B-score at 10 µM; 340,000 compounds, 0.3% hits; AID 623877, 2012;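 active means fluorescence-ratio B-score plate-corrected deviation score at least 3 library SD below zero, with starting fluorescence score within 5 deviations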;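 further: channel opened by trigger with iodide after compound preincubation; score built on the fluorescence ratio of max minus min over baseline; more negative score means more quench and so TMEM16A activation or potentiation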
TMEM16A inh – TMEM16A chloride channel inhibitors, primary screen, cell-based, HTS | Anoctamin-1 (Mus musculus), Q8BHY3 | HEK293 TMEM16A/YFP iodide influx fluorescence, ionomycin | normalized B-score (activity score, 25-100; higher = stronger inhibition) at 10 µM | 310,000 compounds, 1.2% hits | AID 588511, 2011;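 active means ratio plate-corrected score three or more library SD toward inhibition, starting fluorescence score within five deviations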;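 further: score derived from kinetic fluorescence span divided by baseline fluorescence per well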
GPR7 antagonist – GPR7 receptor antagonists, primary screen, cell-based, fluorescence, single concentration; GPR7-expressing cells, fluorescence antagonist assay; inhibition, % at 4.4 µM; 290,000 compounds, 1.1% hits; in the data active means inhibition above about 16%, passing the limit was not always enough;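 further: cells stimulated with the agonist NPW; 0% = agonist with vehicle and 100% = vehicle without agonist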
CHT inh – inhibitors of human choline transporter CHT. High affinity choline transporter 1 (Homo sapiens), Q9GZV3. CHT-expressing cells, membrane potential dye, choline response; hits give low values. B-score at 10 µM. 310,000 compounds, 0.86% hits. AID 488975, 2010;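 active means B-score over 3 SD under the library average, and starting fluorescence ratio not unusually high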;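 further: choline stimulus applied at its EC90 after an EC20 pre-addition; B-score computed on integrated fluorescence ratio after choline addition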
GPR7 antag conf – GPR7 receptor antagonists, confirmation, cell-based, fluorescence, single concentration; shares compounds with GPR7 antagonist; GPR7-expressing cells, calcium fluorescence antagonist mode; inhibition, % at 4.4 µM; 2,400 compounds, 52% hits; in the data active means inhibition above about 24%;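 further: stimulated with the GPR7 agonist NPW; 0% = agonist plus vehicle and 100% = vehicle alone without agonist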
MCHR1 antagonist – MCHR1 antagonists in cells, counter-screen for GPR7 antagonist project, cell-based, fluorescence, human; shares compounds with GPR7 antagonist; AID 2148, 2009; inhibition, % at 4.4 µM; 2,400 compounds, 62% hits; MCHR1-expressing cells, fluorescence antagonist assay; in the data active means inhibition above about 22%;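 further: 0% = vehicle with agonist and 100% = vehicle without agonist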
* marks the source's active call; other numbers are inactive results; i = inactive; · = not tested or not shown.

SMILES	CHT PAM	Kir21 block	TMEM16A act	TMEM16A inh	GPR7 antagonist	CHT inh	GPR7 antag conf	MCHR1 antagonist
O=C(CCCn1c(=O)oc2ccccc21)NC1CCCCCC1	i	-1.91	·	i	21.0*	i	-9.8	-4.1
O=C(NC(NC(=S)Nc1ccccc1)C(Cl)(Cl)Cl)c1cccc(Cl)c1 (stereo not given)	i	-0.88	i	i	33.6*	i	47.0*	54.3*
COc1ccccc1C1(CCNS(=O)(=O)c2ccc(C)cc2)CCOC(C(C)C)C1 (stereo not given)	i	-0.11	i	i	-5.4	i	·	·
CC(C)CCCN1C(Nc2ccccc2)=NC[C@@H]1Cc1ccccc1	i	-3.81	i	i	35.8*	i	31.0*	24.3*
COc1ccc(N=C2NN=C(c3ccc4c(c3)OCCO4)CS2)cc1	i	0.05	i	i	23.4*	i	19.8	16.8
COc1ccc(Oc2nc3c(c(=O)n(C)c(=O)n3C)n2Cc2ccccc2)cc1	i	1.91	i	i	1.8	i	·	·
COCCNC(=O)CSc1ccccc1C(=O)NC1CCCc2ccccc21 (stereo not given)	i	0.26	i	i	-8.3	i	·	·
Cc1ccc(-c2noc(CNS(=O)(=O)c3ccccc3)n2)cc1	i	1.42	i	i	-22.6	i	·	·
Cn1c(CCCNC(=O)c2ccco2)nc2ccccc21	·	·	i	·	·	·	·	·
C/C(=N\NC(=O)c1nnn(-c2nonc2N)c1C)c1ccc(OCc2ccccc2)cc1	i	1.11	i	i	38.7*	i	-0.7	7.9
CC1CC(C)CN(CCCNC(=O)c2ccc3c(c2)NC(=O)CS3)C1 (stereo not given)	i	-0.97	i	i	-8.4	i	·	·
CCn1c(=O)n(CC)c2cc(N3CCCC3)c(NC(=O)c3cc(Cl)ccc3OC)cc21	i	0.82	i	i	-6.0	i	·	·
Cc1ccc(NC(=S)N2CCCC(O)C2)cc1 (stereo not given)	i	0.54	i	i	-7.8	i	·	·
NC(=O)c1ccc(NC(=O)COC(=O)C2CC(=O)N(Cc3ccccc3)C2)cc1 (stereo not given)	i	-1.2	i	i	-19.7	i	·	·
O=C(CNC(=S)N(Cc1ccccc1)Cc1cccnc1)NCCN1CCOCC1	i	0.22	i	i	-5.3	i	·	·
Cc1ccc(CNC(=O)C(=O)NCC2OCCCN2S(=O)(=O)c2ccc(F)cc2)cc1 (stereo not given)	i	-1.96	i	i	-9.3	i	·	·
COc1ccc2c(=O)c(-c3cnn(-c4ccccc4)c3)c(C)oc2c1	i	-2.19	i	i	-5.8	i	·	·
NC(=O)C1CCN(c2nc(-c3ccccc3-c3ccccc3)cs2)CC1	·	·	i	·	·	·	·	·
Nc1nc2ccccc2n1CCOc1ccc(Cl)cc1	i	-1.06	i	i	11.9	i	·	·
O=C(NNc1cc(Cl)ccc1Cl)c1cccs1	i	-0.23	i	i	-26.7	i	·	·
Cn1c(C(=O)NCCN2CCOCC2)cc2c(=O)n(C)c3ccccc3c21	i	0.01	i	i	1.6	i	·	·
O=C(O)CCn1c(=O)[nH]c(=O)n(CCC(=O)O)c1=O	i	0.51	i	i	24.2*	i	-2.5	-6.8
CCc1ccc(CNC(=O)CCC(=O)N2Cc3cccc(OC)c3Oc3ncccc32)cc1	i	0.38	i	i	23.4*	i	3.1	-5.4
Cc1ccc(S(=O)(=O)N2CCCCC2)cc1NC(=O)CSc1ncnc2ccccc12	i	-2.35	i	i	-17.1	i	·	·
O=C(NCCCc1ccc(F)cc1)C1CCC(=O)N(CCCN2CCCC2=O)C1 (stereo not given)	i	-0.35	i	i	34.8*	i	-1.9	3.7
SMILES	CHT PAM	Kir21 block	TMEM16A act	TMEM16A inh	GPR7 antagonist	CHT inh	GPR7 antag conf	MCHR1 antagonist
CCc1cccc(CC)c1NC(=O)COC(=O)C1(c2ccc(Cl)cc2)CCCC1	i	-0.02	i	i	41.8*	i	35.9*	50.5*
COc1cccc(CC(=O)Nc2ccc(S(=O)(=O)Nc3nc(C)cc(C)n3)cc2)c1	i	2.14	i	i	-1.1	i	·	·
Cc1cccc(N2CC(C(=O)OCC(=O)c3ccc(OC(=O)c4cccs4)cc3)CC2=O)c1C (stereo not given)	i	0.07	i	i	30.2*	i	18.1	57.8*
COC(=O)c1ccc(CN(c2ccccn2)S(=O)(=O)c2ccccc2)cc1	i	0.05	i	i	-13.5	i	·	·
COc1ccc(CCNC(=O)c2ccc(N3CCCC3=O)cc2)cc1	i	-0.77	i	i	2.8	i	·	·
Cc1ccccc1NC(=O)CSCc1nc(N)nc(Nc2ccccc2C)n1	i	0.39	i	i	21.0*	i	-2.5	5.5
CC(C)CCNC(=O)NC(=O)CN1C(=O)NC2(CCCCC2)C1=O	i	-1.39	i	i	23.8*	i	-7.9	-2.2
COc1ccc(CNc2nc(S(=O)(=O)c3ccccc3)c(Cl)s2)cc1OC	i	-0.02	i	i	34.0*	i	34.5*	53.7*
Cc1ccc(NC(=S)NC2CCSc3ccccc32)cc1 (stereo not given)	i	-1.01	i	i	34.4*	i	2.1	39.2*
COc1cc(/C=C(\C#N)c2nc3ccccc3o2)ccc1O	i	-6.87	i	i	26.1*	i	35.6*	46.4*
CC(C)(C)NC(=S)NC(C)(C)C	·	0.01	i	·	-9.2	·	·	·
COc1ccc(-c2noc(Cc3ccc(Cl)cc3)n2)cc1OC	i	0.27	i	i	24.9*	i	-8.9	6.9
CC(=O)Oc1cccc(N2C(=O)c3cccc4c([N+](=O)[O-])ccc(c34)C2=O)c1	i	-0.01	i	i	60.4*	i	54.3*	35.9*
